Bead autofluor: flagged as autofluorescent in microsphere protease counterscreen; fluorescence intensity (concentration not given with the values); AID 624483; 360,000 compounds, 3.1% hits; compound autofluorescence counterscreen, microsphere flow cytometry; hits give high values; in the data active = fluorescence intensity above about 16000; inconclusive = no clear call, values can overlap the other calls
Anthrax LF inh2: Bacillus anthracis LF protease inhibitors, primary screen, biochemical, multiplex microsphere, MLPCN library. inhibition, % at 10 µM. AID 588501, 2011. 360,000 compounds, 0.12% hits. Lethal factor (Bacillus anthracis), P15917. multiplex microsphere protease cleavage assay; also: plate controls were buffer without enzyme for full effect and enzyme alone for no effect
Target sequence (P15917 whole entry, looked up): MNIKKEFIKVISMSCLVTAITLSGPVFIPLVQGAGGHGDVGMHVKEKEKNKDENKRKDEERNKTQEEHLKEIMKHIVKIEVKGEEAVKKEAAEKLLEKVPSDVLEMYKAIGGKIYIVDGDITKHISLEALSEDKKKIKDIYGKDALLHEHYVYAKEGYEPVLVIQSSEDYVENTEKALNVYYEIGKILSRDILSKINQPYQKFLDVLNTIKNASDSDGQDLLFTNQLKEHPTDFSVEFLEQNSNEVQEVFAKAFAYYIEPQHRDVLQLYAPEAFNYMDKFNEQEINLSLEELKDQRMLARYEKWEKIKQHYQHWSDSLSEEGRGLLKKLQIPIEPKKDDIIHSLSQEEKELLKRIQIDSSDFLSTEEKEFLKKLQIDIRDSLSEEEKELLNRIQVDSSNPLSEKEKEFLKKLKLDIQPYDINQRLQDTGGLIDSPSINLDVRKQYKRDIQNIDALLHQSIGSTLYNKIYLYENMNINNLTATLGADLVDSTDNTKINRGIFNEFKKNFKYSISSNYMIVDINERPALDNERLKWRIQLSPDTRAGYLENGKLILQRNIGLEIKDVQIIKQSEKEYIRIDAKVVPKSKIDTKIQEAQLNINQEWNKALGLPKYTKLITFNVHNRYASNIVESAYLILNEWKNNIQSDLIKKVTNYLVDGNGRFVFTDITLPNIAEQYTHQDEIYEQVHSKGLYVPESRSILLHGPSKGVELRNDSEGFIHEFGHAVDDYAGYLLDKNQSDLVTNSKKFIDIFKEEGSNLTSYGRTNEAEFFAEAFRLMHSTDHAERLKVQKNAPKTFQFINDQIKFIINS
BoNT-F LC inh: BoNT/F light chain protease inhibitors, primary screen, biochemical, flow cytometry, MLPCN library; Botulinum neurotoxin type F light chain protease (Clostridium botulinum); inhibition, % at 10 µM; 360,000 compounds, 0.22% hits; AID 588497, 2011; Multiplex microsphere protease cleavage assay; in the data active = inhibition above about 35%, passing the limit was not always enough; inconclusive = no clear call, values can overlap the other calls; also: plate controls were buffer without enzyme for full effect and enzyme alone for no effect
BoNT-A LC inh2: BoNT/A light chain protease inhibitors, primary screen, biochemical, flow cytometry, MLPCN library. inhibition, % at 10 µM. multiplex microsphere protease substrate cleavage. AID 588499, 2011. 360,000 compounds, 0.17% hits. Botulinum neurotoxin type A light chain protease (Clostridium botulinum A str. ATCC 3502); also: plate controls were buffer without enzyme for full effect and enzyme alone for no effect
An asterisk follows results filed as active; ? = inconclusive. Most compounds without a hit are left out; they make up all but 3.5% or so of the library. Rule as the data show it, unless noted: active = inhibition above about 30%; inconclusive = no clear call, values can overlap the other calls; inactive = below that.

SMILES | Bead autofluor | Anthrax LF inh2 | BoNT-F LC inh | BoNT-A LC inh2
N#C/C(=C/c1ccc(N2CCCCC2)o1)C(=O)Nc1ccc(Cl)cc1 | 17947* | -1 | 36* | -1
Cc1ccc(NC(=O)N2CCN(c3ccccn3)CC2)cc1 | 22825* | -1 | 2 | 1
CCCOc1ccc(C(=O)N2CCCC2)cc1OC | 19871* | 1 | -1 | ?
CCCc1nnc(NC(=O)CCCN2C(=O)c3ccccc3C2=O)s1 | 2716 | -2 | -6 | 0
CN1C(=O)N(C)C(=O)C2(Cc3ccccc3N3CCCC32)C1=O (configuration not stated) | ? | -18 | ? | -2
COc1cc(OC)cc(-c2nc3cc(C)ccc3o2)c1 | 22263* | -10 | -2 | -1
CC(=O)NCCn1c(C)cc2ccccc21 | 5295 | 21 | 2 | 8
COc1ccc(CNc2ncc(-c3ccccc3)n2C)cc1 | 3144 | 2 | ? | 1
CC(=C/c1ccco1)/C=N/NC(=O)Cc1cccn1C | 2308 | -3 | 0 | 0
COc1ccccc1C(=O)OC(C)CN1CCN(C)CC1 (configuration not stated) | 4039 | 3 | ? | -1
O=C(N/N=C/c1c[nH]c2ccccc12)c1ccccc1Cl | 3795 | 9 | ? | 3
Cc1cccc(Cc2c(C)nc3c(C(=O)NCc4ccco4)cnn3c2C)c1 | 23199* | -5 | -1 | 1
O=C(CN1C(=O)NC2(CCCC2)C1=O)N1CCN(Cc2ccccc2)CC1 | 7254 | -6 | 6 | -3
CCOc1ccc(C(=O)Nc2ccc(NC(=O)c3ccco3)c(Cl)c2)cc1Cl | 3179 | -1 | -10 | 0
CN(C)C(CNC(=O)c1cccc(S(=O)(=O)NCc2ccccc2)c1)c1ccccc1 (configuration not stated) | ? | -1 | 2 | 2
CCN(C(=O)c1cn(C)c(=O)c2ccccc12)c1ccccc1F | 3954 | 9 | -8 | 0
O=c1cc(-c2ccccc2)c2c([nH]1)CCCC2 | 19679* | -8 | 7 | 5
COc1ccc(C2C(Oc3ccccc3)C(=O)N2c2cc(C)ccc2C)cc1OC (configuration not stated) | 20605* | -11 | -3 | -1
Cc1cc(C(=O)N2CCN(c3cccc(Cl)c3)CC2)c(C)o1 | 4003 | -4 | ? | 1
O=C(COC(=O)c1ccco1)Nc1ccc(N2CCOCC2)cc1 | 3919 | 9 | 19 | 8
Cc1cc(/C=C(\C#N)C(=O)Nc2ccccc2)c(C)n1-c1ccc2c(c1)OCO2 | 20884* | -2 | -9 | -4
O=C(COC(=O)C1CCC1)Nc1ccc(Cl)cn1 | 3917 | 4 | -6 | 0
COc1ccc(Cn2nnnc2C(c2ccncc2)N2CCOCC2)cc1 (configuration not stated) | 6100 | -9 | -4 | 2
O=C(N/N=C/c1ccc(Cl)cc1Cl)c1ccc2nc[nH]c2c1 | 5418 | -2 | 4 | 0
CC1(C)CC(=O)C=C(Nc2ccccn2)C1 | 21302* | -1 | 0 | ?
SMILES | Bead autofluor | Anthrax LF inh2 | BoNT-F LC inh | BoNT-A LC inh2
CCN(CC)S(=O)(=O)c1cccc(C(=O)NC2CCCCC2)c1 | 21448* | 1 | -1 | ?
COc1ccccc1Nc1ncccc1C(=O)NCc1ccccc1 | 20309* | -3 | -3 | -1
Cn1c(/C=C(\C#N)C(N)=S)ccc1-c1ccc(Br)cc1 | 4648 | 32* | 5 | 33*
O=C(OCc1cccc(F)c1)c1ccc2c(c1)-c1ccccc1C2=O | 22813* | 3 | 3 | 4
COCCN(C(=O)c1ccc2c(c1)C(=O)N(c1ccccc1Cl)C2=O)c1c(N)n(CC(C)C)c(=O)[nH]c1=O | 3462 | -3 | -8 | 0
O=C1CC(N2CCN(c3cccc(C(F)(F)F)c3)CC2)C(=O)N1c1ccccc1F (configuration not stated) | 3123 | -7 | -3 | -1
O=C(CCc1nc(-c2ccccc2)no1)NC1CCCCC1 | 21669* | -5 | 4 | 4
COc1cc(/C=N/N2C(=O)C3C4C=CC(CC4)C3C2=O)ccc1O (configuration not stated) | 4795 | -9 | -3 | 0
CS(=O)(=O)N(CC(=O)N1CCN(c2ccccc2F)CC1)C1CCCCC1 | 11157 | -1 | -7 | -1
Cc1ccc(C(=O)N2CCOCC2)cc1S(=O)(=O)N1CCOCC1 | 5328 | -2 | -8 | -1
CC(C)NC(=O)CCNS(=O)(=O)c1ccc(Br)cc1 | 24137* | -1 | -3 | -3
Cc1ccccc1N(CC(=O)NC1CCCC1)C(=O)CS(=O)CC(=O)Nc1ccc2c(c1)OCO2 (configuration not stated) | 20092* | 1 | 2 | 2
Cc1cc(OCC(=O)OCC(=O)N(C)C2CCS(=O)(=O)C2)ccc1Cl (configuration not stated) | 5664 | 3 | -9 | -3
O=C(O)c1cc(-c2ccc(Cl)cc2)n(-c2ccc(F)cc2)n1 | 3904 | 1 | -15 | -2
CCC(C)COC(=O)C(C#N)c1nc2ccccc2nc1N1CCCCC1 (configuration not stated) | 21493* | 15 | 6 | ?
Cc1nn(CCCC(=O)NCc2ccc(F)cc2)c(=O)c2nccn12 | 6806 | -12 | 1 | -1
C=CCn1cc(C(=O)NCc2ccco2)c(=O)c2cc(S(=O)(=O)N3CCCCCC3)ccc21 | 16902* | -8 | -3 | -2
CCC1=NN2C(=N)/C(=C\c3ccc(OCCOc4ccc(NC(C)=O)cc4)cc3)C(=O)N=C2S1 | 3515 | 51* | 16 | 3
O=C(Nc1ccccc1C(F)(F)F)C1CCN(C(=O)Cc2ccccc2)CC1 | 5918 | -4 | -12 | 2
O=C1CC(NS(=O)(=O)c2cccs2)CN1c1ccc(Cl)cc1 (configuration not stated) | 4373 | -8 | -5 | -2
Cc1c(NC(=O)C(C)OC(=O)c2ccc([N+](=O)[O-])cc2Cl)c(=O)n(-c2ccccc2)n1C (configuration not stated) | 6223 | -2 | 14 | 2
CCN(CC)c1ccc(C=C2C(=O)OC(c3ccccc3)OC2=O)cc1 (configuration not stated) | 6818 | 2 | 4 | 1
Cc1cc(C(F)(F)F)nn1Cc1n[nH]c(=S)n1-c1ccc(Cl)cc1 | 19410* | 3 | 1 | 0
CCOC(=O)C1=C(N)Oc2cc(C)oc(=O)c2C12C(=O)N1c3c(cccc32)C(C)CC1(C)C (configuration not stated) | 10460 | 0 | -7 | 1
O=C(CCc1ccccc1)NNC(=O)c1ccc(NC(=O)c2ccccc2)cc1 | 2080 | 0 | -24 | -2
SMILES | Bead autofluor | Anthrax LF inh2 | BoNT-F LC inh | BoNT-A LC inh2
CSc1ccccc1NC(=O)Nc1ccc(Cl)cc1 | 20588* | -10 | 8 | 9
Cc1cccc(C)c1NC(=S)NC(=O)CCc1ccccc1 | 5612 | -2 | 2 | 0
CC(NC(=O)c1ccco1)C(=O)OCc1cccc(Cl)c1 (configuration not stated) | 25194* | -1 | -10 | -6
O=C(Nc1cccc(F)c1)c1ccc(-c2cccnc2)c2ccoc12 | 3071 | -3 | -18 | -1
COc1ccc(Cc2c(-c3cccc(Br)c3)nc3ccc(Cl)cn23)c(C)c1 | 7038 | 18 | -10 | 8
O=C(Nc1cccc(-c2cn3cccnc3n2)c1)c1ccc2c(c1)OCO2 | 19449* | -5 | 12 | ?
COc1ccc(NC(=O)Nc2cccc3c2O[C@@H](CN(C)S(=O)(=O)c2cn(C)cn2)[C@@H](C)CN([C@H](C)CO)C3=O)cc1 | 3721 | -3 | 1 | 0
COc1ccc(-n2c(-c3ccc(C)cc3)nc3ccccc3c2=O)cc1 | 5961 | 3 | -7 | 0
